Test results reported in ChEMBL document CHEMBL3988442, “University of Dundee, Small-Polar-MMV Screening Library” (2021).
For some of these results: Results with a measured potency or affinity are listed apart.

Tests used:
Parameters in all cases: scale not given: direction of the effect not stated beside the values
[1] = molecular target: Protein translocase subunit SecA (Escherichia coli (strain K12)) (UniProt P10408); assay: Assay to Identify E. coli SecA ATPase Inhibitors; format: functional; details: 30 µM
Sequence of Protein translocase subunit SecA (Escherichia coli (strain K12)) (P10408 whole entry): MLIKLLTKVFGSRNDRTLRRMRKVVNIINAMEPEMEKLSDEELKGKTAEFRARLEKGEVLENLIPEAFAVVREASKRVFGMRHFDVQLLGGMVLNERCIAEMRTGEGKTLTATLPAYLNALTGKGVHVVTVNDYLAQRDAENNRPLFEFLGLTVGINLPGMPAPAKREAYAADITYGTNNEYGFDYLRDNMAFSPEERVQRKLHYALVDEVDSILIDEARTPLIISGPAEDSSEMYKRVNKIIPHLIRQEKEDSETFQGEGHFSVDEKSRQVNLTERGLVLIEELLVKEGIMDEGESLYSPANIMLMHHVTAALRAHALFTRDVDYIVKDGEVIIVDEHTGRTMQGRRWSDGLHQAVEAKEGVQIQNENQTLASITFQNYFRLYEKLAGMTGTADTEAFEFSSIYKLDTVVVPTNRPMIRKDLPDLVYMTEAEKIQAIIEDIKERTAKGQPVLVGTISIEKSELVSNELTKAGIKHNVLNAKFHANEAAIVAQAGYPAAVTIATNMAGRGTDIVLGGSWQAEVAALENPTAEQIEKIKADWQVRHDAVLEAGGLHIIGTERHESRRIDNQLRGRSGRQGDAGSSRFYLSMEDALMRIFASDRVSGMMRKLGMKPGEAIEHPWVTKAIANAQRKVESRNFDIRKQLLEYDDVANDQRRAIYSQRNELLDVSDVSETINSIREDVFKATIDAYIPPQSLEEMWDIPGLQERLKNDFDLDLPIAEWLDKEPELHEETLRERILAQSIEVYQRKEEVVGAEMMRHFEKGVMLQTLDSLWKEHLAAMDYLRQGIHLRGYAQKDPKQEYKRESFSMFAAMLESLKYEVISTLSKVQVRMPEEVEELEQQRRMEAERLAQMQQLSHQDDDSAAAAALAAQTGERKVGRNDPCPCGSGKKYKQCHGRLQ

[2] = molecular target: T1, Ubiquitin-activating enzyme e1, putative (Leishmania donovani (strain BPK282A1)) (UniProt E9BSI1); assay: Leishmania donovani Ubiquitin Activating Enzyme (LdE1); format: functional; details: 30 µM
T1 sequence (whole entry): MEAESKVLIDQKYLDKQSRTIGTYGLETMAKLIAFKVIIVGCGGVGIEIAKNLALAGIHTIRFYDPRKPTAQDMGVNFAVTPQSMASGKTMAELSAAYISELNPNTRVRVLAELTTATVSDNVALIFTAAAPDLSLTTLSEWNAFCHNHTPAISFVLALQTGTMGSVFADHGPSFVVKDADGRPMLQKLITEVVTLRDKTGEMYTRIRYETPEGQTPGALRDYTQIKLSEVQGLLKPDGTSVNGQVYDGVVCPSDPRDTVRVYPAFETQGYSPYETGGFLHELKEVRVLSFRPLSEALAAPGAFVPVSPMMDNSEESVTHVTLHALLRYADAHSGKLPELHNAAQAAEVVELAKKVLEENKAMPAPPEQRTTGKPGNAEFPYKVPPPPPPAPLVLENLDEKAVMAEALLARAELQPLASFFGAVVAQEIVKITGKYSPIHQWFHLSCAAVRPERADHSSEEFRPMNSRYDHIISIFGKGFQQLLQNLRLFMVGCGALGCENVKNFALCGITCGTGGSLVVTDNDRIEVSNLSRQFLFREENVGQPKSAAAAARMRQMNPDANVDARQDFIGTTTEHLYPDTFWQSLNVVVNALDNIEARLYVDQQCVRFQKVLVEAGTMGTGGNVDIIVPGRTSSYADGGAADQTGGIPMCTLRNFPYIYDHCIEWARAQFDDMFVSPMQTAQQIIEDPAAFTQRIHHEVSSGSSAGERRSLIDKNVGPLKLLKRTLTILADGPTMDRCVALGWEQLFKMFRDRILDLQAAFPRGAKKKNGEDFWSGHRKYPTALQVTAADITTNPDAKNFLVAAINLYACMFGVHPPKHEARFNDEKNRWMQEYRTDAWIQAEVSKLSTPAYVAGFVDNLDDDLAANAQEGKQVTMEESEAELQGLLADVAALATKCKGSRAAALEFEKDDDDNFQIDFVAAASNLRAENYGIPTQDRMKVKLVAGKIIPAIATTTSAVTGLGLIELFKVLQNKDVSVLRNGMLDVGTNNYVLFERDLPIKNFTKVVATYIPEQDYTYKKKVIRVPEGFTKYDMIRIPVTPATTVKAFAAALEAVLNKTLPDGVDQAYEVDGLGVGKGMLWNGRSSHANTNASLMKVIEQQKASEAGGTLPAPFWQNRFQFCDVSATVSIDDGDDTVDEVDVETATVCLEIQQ

[3] = molecular target: AMP-activated protein kinase, AMPK (Homo sapiens) (UniProt P54646+O43741+P54619+Q9UGJ0+Q9Y478+Q13131+Q9UGI9); assay: AMP-dependent Kinase enzyme assay. An in vitro enzyme assay that detects ADP turnover that is directly proportional to AMPK activity. This uses naive AMPK that is activated during the assay with MK-8722; format: functional; details: 30 µM
[4] = molecular target: Sialic acid-binding Ig-like lectin 9 (Homo sapiens) (UniProt Q9Y336); assay: Hs-Siglec9 ALPHAscreen SOP 20170721; details: 10 µM
Sequence of Sialic acid-binding Ig-like lectin 9 (Homo sapiens) (Q9Y336 whole entry): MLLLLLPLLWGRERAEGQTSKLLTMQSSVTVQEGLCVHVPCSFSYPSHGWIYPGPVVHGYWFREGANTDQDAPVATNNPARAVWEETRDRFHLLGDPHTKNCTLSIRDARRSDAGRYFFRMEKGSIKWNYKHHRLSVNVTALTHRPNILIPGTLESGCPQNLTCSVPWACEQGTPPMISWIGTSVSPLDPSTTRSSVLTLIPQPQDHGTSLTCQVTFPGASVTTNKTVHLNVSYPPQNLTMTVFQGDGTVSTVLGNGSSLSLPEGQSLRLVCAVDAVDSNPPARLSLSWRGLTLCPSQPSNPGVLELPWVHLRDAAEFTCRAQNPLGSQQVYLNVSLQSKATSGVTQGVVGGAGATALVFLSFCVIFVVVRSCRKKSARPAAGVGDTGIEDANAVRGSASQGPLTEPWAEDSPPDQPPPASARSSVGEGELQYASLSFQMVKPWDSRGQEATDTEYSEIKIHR

Trypanosoma cruzi = assay: Trypanosoma cruzi phosphomannomutase and mannose-1-phosphate guanylyltransferase assay; format: functional; details: 10 µM
[5] = molecular target: T2, Arginase-2, mitochondrial (Homo sapiens) (UniProt P78540); assay: in vitro enzyme assay to detect the production of urea directly proportional to the activity of Arginase II; format: functional; details: 33.3 µM; note: in the data most compounds retested in dose-response had high values
T2 sequence (whole entry): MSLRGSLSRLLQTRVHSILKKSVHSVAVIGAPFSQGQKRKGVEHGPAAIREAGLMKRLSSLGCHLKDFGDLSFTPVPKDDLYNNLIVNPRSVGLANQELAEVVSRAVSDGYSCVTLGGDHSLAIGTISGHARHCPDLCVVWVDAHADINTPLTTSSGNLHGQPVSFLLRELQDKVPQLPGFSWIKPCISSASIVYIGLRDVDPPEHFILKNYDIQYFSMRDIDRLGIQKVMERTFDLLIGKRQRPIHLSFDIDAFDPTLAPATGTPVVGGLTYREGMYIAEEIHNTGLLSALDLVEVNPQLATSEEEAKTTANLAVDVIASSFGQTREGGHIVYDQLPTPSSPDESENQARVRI

[6] = molecular target: T3, Proteasome subunit beta (Trypanosoma cruzi) (UniProt O96673); assay: Trypanosoma cruzi proteasome chymotrypsin-like activity (TcProtChymo) assay.; note: in the data most compounds retested in dose-response had high values; format: functional; details: 9.37 µM
T3 sequence (whole entry): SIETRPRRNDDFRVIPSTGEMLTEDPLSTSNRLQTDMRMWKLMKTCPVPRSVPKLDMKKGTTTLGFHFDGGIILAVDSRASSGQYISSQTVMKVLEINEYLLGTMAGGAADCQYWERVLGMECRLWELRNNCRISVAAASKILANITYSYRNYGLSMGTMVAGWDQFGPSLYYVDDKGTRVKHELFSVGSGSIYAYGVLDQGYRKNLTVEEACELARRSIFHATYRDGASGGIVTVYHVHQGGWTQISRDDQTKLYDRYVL

Homo sapiens = species on record: Homo sapiens; assay: To identify inhibition of the IFN signalling (Jak-Stat) pathway via expression of an eGFP reporter gene under the control of an IFN-stimulated response element (ISRE) containing MxA promoter.; format: functional; details: 30 µM
[7] = molecular target: T4, Tyrosyl-tRNA synthetase, putative (Trypanosoma cruzi (strain CL Brener)) (UniProt Q4DSP6); assay: Trypanosoma cruzi tyrosyl tRNA synthetase (TcYRS) _High Tyrosine SOP; format: functional; details: 30 µM; note: in the data most compounds retested in dose-response had high values
T4 sequence (whole entry): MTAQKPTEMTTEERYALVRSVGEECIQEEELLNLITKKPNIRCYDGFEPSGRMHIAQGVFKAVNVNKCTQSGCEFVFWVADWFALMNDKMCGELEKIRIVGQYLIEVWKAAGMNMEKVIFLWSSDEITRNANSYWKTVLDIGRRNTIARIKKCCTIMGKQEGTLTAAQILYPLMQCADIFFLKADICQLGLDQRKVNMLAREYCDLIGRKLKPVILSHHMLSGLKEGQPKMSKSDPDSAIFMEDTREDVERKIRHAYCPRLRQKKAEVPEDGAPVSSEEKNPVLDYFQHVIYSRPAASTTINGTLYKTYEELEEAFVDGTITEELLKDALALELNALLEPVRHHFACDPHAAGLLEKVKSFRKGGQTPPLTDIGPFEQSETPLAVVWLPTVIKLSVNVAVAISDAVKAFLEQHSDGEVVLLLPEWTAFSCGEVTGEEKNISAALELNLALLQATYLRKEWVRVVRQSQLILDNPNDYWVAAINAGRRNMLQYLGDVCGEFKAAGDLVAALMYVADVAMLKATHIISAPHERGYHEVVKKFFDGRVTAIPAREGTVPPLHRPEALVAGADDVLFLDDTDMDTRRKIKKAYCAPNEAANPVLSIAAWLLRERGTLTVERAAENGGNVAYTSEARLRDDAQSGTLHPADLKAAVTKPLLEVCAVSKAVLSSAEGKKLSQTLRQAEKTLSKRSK

[8] = molecular target: T4, Tyrosyl-tRNA synthetase, putative (Trypanosoma cruzi (strain CL Brener)); assay: Trypanosoma cruzi tyrosyl tRNA synthetase (TcYRS) SOP; format: functional; details: 30 µM
[9] = molecular target: Chromo domain-containing protein 1 (Saccharomyces cerevisiae (strain ATCC 204508 / S288c) (Baker's yeast)) (UniProt P32657); assay: ScCHD-1 Enzyme Inhibition Assay; format: functional; details: 30 µM; note: in the data most compounds retested in dose-response had high values
Sequence of Chromo domain-containing protein 1 (Saccharomyces cerevisiae (strain ATCC 204508 / S288c) (Baker's yeast)) (P32657 whole entry, the tested form may be a part): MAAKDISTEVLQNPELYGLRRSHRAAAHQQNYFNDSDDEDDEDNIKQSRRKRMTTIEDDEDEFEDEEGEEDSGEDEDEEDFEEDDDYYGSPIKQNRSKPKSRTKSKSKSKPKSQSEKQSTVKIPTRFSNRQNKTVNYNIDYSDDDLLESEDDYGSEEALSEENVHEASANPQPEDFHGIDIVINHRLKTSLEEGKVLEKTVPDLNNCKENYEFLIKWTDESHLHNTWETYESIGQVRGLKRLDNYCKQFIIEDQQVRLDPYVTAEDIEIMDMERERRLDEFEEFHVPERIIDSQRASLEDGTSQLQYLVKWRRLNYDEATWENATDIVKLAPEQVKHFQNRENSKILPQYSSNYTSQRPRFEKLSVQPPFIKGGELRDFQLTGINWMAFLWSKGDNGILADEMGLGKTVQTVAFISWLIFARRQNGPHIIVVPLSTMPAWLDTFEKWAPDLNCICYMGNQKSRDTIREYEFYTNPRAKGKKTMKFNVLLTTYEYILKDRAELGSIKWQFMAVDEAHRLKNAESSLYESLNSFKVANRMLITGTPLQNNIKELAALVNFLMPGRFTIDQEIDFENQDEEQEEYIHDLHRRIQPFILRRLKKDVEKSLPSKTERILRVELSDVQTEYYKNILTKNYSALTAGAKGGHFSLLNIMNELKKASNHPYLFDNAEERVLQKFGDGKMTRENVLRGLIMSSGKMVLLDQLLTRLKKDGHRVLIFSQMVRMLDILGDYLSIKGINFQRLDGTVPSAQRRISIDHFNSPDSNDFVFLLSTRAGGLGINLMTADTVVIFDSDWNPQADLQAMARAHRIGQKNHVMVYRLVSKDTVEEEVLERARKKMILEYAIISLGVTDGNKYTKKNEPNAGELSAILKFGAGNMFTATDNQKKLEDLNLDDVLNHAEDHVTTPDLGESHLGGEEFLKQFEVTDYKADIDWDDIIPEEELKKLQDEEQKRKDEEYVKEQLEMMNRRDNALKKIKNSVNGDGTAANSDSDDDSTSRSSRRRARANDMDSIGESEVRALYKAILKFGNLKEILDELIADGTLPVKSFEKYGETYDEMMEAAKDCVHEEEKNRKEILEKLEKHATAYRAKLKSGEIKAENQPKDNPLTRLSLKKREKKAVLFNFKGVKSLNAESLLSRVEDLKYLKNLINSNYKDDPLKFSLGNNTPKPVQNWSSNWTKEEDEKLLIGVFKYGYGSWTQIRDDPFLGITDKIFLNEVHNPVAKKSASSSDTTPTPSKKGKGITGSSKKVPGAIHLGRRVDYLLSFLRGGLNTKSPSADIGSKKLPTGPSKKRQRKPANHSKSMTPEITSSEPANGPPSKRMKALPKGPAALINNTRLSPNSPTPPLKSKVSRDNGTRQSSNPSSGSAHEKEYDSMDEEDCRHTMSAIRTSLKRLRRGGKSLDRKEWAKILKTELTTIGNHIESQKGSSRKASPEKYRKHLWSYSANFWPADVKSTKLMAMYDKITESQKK

| Compound | Percent Effect [1] | Percent Effect [2] | Percent Effect [3] | Percent Effect [4] | Percent Effect (Trypanosoma cruzi) | Percent Effect [5] | Percent Effect [6] | Percent Effect (Homo sapiens) | Percent Effect [7] | Percent Effect [8] | Percent Effect [9] |
| --- | --- | --- | --- | --- | --- | --- | --- | --- | --- | --- | --- |
| Cc1ncoc1C(=O)N1C[C@H]2CCC[C@@]2(COCC2CCOCC2)C1 | -3.5% | 0% | 4.71% | -0.295% | 1.66% | 1.59% | 22.3% | -6.69% | 2.16% | 7.69% | 5.48% |
| Cc1scc(C(=O)N2CCC3(CCCN(C)C3=O)C2)c1-c1ccccc1 (stereo not given) | -0.994% | 0% | 1.8% | -1.74% | -3.09% | 1.91% | 7.41% | -8.13% | -2.65% | 9.76% | -4.36% |
| CCCc1nc(N2CCN(CC)CC2)c2c(n1)c(C)nn2CC | -0.47% | 7.79% | 2.46% | 26.2% | 5.01% | -6.9% | 10.5% | 10.3% | 7.53% | 16.1% | -5.13% |
| Cn1cc(CN2CC[C@H]3C[C@H](c4nc(C5CC5)cs4)O[C@@H]3C2)cn1 | -0.2% | 18.2% | -0.28% | 13.1% | 6.59% | -9.65% | 10.8% | 12.1% | 4.3% | 16.1% | -1.85% |
| NC(=O)C(CNC(=O)COCC(F)(F)F)Cc1ccc(F)cc1 (stereo not given) | -3.66% | 5.26% | 9.48% | -1.54% | 0.292% | -5.92% | 13.1% | -19.6% | 2.13% | 15.6% | -4.87% |
| c1ccc(-c2cc(CN3CCC(c4ccn[nH]4)CC3)on2)cc1 | -3.15% | -2.7% | -3.14% | 8.25% | -1.54% | -0.952% | 17.2% | 42.5% | 0.529% | 7.32% | -3.02% |
| Cc1oc(C(=O)O)cc1S(=O)(=O)Nc1c(F)cccc1-n1cccn1 | -5.09% | 0% | -0.737% | 4.46% | 7.5% | 0% | 11% | 7.88% | 2.73% | 6.17% | -3.81% |
| CCc1nsc(NC2CCCn3nc(CC)nc32)n1 (stereo not given) | -6.19% | 8% | -4.68% | 26% | 7.3% | 6.25% | 13.6% | 0.363% | 3.83% | 13.6% | -7.22% |
| O=C(c1ccco1)N1CC[C@H]2[C@H]1CCN2CC1CCOCC1 | -5.53% | 0% | 11.2% | -3.38% | -3.74% | 1.17% | -2.56% | 6.93% | 6.38% | 3.85% | -1.01% |
| COc1ccc(-c2cc(C3CCCCCN3S(=O)(=O)N(C)C)on2)cc1 (stereo not given) | -2.23% | -14.9% | 6.56% | -4.82% | 4.54% | -1.16% | 14.3% | 12.8% | -50.5% | -66.2% | -12.7% |
| CCN1CCCn2c(nc(CNC(=O)c3ccsc3)cc2=O)C1 | -4.67% | 13.5% | 7.54% | 3.9% | -0.0978% | 9.24% | 13.1% | -1.85% | 3.24% | 17.9% | -0.449% |
| COc1ccc2c(c1)CCN(CCC(=O)NC1CCCCC1)CC2 | -1.36% | 2.7% | -5.04% | 1.78% | 5.41% | -1.43% | 15.3% | 14.6% | 6.88% | 12.2% | -1.4% |
| CCOCCn1c(=O)[nH]c2cc(C(=O)N(C)CCc3cn[nH]c3)ccc21 | 0.265% | 16.2% | 4.85% | 14.1% | 5.6% | 22.4% | 17.8% | 13% | 3.7% | 12.2% | -7.29% |
| O=C(c1cnn(-c2ccccc2F)c1)N1CCN(CCO)CC1 | -0.313% | 2.67% | -3.7% | 3.26% | 5.36% | 16.1% | 0.698% | -20% | -0.546% | 3.7% | -1.23% |
| Cc1ccsc1C(=O)N1CC(C(=O)NCC2CC2)C2(CCOCC2)C1 (stereo not given) | -6.49% | 7.79% | 87.3% | -3.49% | -9.57% | 1.94% | 8.36% | 27.5% | 0% | -3.85% | -7.68% |
| Cc1ccc(CN2CCC3(C2)C(=O)N(CC(C)C)c2ccccc23)s1 (stereo not given) | -1.13% | -16.2% | -0.146% | 1.8% | -6.25% | 3.75% | 7.02% | 7.39% | 10.9% | 13.4% | -7.96% |
| CS(=O)(=O)N1CCc2c(cccc2NC(=O)CC(F)(F)F)C1 | -3.17% | 5.26% | 4.53% | -1.3% | -2.04% | 0% | 11.8% | -9.3% | 4.25% | 10.4% | -6.43% |
| CCNC(=O)c1nc2c(s1)CCCN2S(C)(=O)=O | -5.43% | 24% | -3.85% | -4.95% | 0.772% | -56.8% | 5.81% | 22.1% | -6.25% | 15% | -18.4% |
| CCN(Cc1ccco1)C(=O)NCc1nnc2n1CCC2 | -1.4% | 10.8% | -2.71% | 1.38% | -1.35% | 3.81% | 20.5% | 0.671% | 6.88% | 14.6% | -1.97% |
| COC(=O)c1sccc1S(=O)(=O)NCC1(O)CCOc2ccccc21 (stereo not given) | -3.54% | 0% | 5.9% | -3.21% | -3.72% | 1.82% | 1.77% | 4.11% | 0% | 7.5% | -4.1% |
